MITF primary – human MITF inhibition, primary screen; actives 0.91% (n = 650,000); AlphaScreen MITF homodimerization, bead proximity signal; O75030; inhibition, % at 2.6 µM; in the data active = inhibition above about 50%
FBW7 activator – human FBW7 E3 ligase activation, primary screen; Q969H0; AlphaScreen FBW7–phospho-cyclin E peptide binding, activator screen; normalized activity (activation), % at 26.1 µM; actives 0.13% (n = 650,000); AID 1259310; in the data active = normalized activity above about 1.9%;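 note: purified mutant Fbw7 with reduced substrate affinity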
GPR151 ag – activators of human GPR151; activation, % at 11.2 µM; Q8TDV0; AID 1508602; actives 1% (n = 650,000); PathHunter beta-arrestin GPR151 cells, luminescence; in the data active = activation above about 4.9%
Target sequence (Q8TDV0 whole entry, looked up): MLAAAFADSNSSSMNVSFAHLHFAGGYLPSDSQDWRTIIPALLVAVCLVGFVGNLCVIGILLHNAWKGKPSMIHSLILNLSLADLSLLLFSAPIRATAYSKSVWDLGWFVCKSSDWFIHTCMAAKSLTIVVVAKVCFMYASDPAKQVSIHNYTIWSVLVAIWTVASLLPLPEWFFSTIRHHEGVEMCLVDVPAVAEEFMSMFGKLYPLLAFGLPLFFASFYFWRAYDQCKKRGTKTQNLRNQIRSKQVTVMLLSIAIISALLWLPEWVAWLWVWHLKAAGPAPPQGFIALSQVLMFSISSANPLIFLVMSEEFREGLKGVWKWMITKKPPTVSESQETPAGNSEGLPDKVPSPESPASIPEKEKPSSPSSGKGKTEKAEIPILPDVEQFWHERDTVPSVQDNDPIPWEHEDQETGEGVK
TEAD-YAP block – TEAD-YAP interaction inhibition | inhibition, % at 9.12 µM | AID 1259422 | HEK-TIYL cells, TEAD-Gal4/YAP UAS-luciferase luminescence | actives 1.4% (n = 640,000); in the data active = inhibition above about 32%
MITF inh conf – human MITF inhibition, confirmation; AlphaScreen MITF homodimerization, biotin/His-MITF beads; actives 16% (n = 4,700); inhibition, % at 2.6 µM; AID 1259372; shares compounds with MITF primary;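 active = inhibition above a cutoff derived from the DMSO control wells, cut at about 28% in these data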;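 note: inhibitors lower the bead chemiluminescence by keeping MITF from dimerizing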
AlphaScreen DR – AlphaScreen optical interference, dose response counter-screen | IC50, µM | AlphaScreen optical interference counterscreen, cell-free | actives 6% (n = 480) | shares compounds with MITF primary | AID 1259373; call rule not given here
AS interf ctr – AlphaScreen optical interference, counter-screen | actives 7.6% (n = 4,700) | LysRS AlphaScreen counterscreen, signal interference, triplicate | AID 1259376 | shares compounds with MITF primary | inhibition, % at 2.6 µM;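 active = inhibition above a cutoff derived from the DMSO control wells, cut at about 30% in these data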
Of the large screens only hits and unclear results are named; the others gave an inactive call (follow-up assays come after a bar, where shown). Compounds with a hit are over-represented: about 3.5% of the library has one in this group of screens.

CCN1C(=O)/C(=C/c2ccco2)S/C1=N/S(=O)(=O)c1ccc(C)cc1	MITF primary 52.9 | MITF inh conf inactive | AS interf ctr inactive
OCCN1CCN(C2CCN(Cc3ccccc3F)CC2)CC1	MITF primary 82.4 | MITF inh conf inactive | AS interf ctr inactive
Cc1ccccc1CN1CCN(CCOCCO)CC1	MITF primary 69 | MITF inh conf inactive | AS interf ctr inactive
CC1(NCC(O)COc2ccccc2)CCS(=O)(=O)C1 (centres undefined)	MITF primary 65 | MITF inh conf inactive | AS interf ctr inactive
O=C(Cc1ccc(Cl)cc1)Nc1ncc([N+](=O)[O-])s1	none
O=C(c1cc(Cl)cc(Cl)c1)N1CCCCC1	MITF primary 62.2 | MITF inh conf inactive | AS interf ctr inactive
CN(Cc1ccccc1)C(=O)c1ccc(N2CC3CC(C2)c2cccc(=O)n2C3)c(NC(=O)Cc2c(F)cccc2Cl)c1 (centres undefined)	none
CC1CC(C)CN(C(=O)c2cccc3c2-c2ccccc2C3=O)C1 (centres undefined)	MITF primary 66 | MITF inh conf inactive | AS interf ctr inactive
O=[N+]([O-])c1ccc(C2Nc3ccc(Br)cc3C(c3ccccc3)O2)cc1 (centres undefined)	MITF primary 57 | MITF inh conf inactive | AS interf ctr inactive
COCCNc1nc(SCc2ccncc2)nc2ccccc12	none
Cc1oc2cc(O)ccc2c(=O)c1-c1ccc2c(c1)OCCO2	none
O=C(OC1CCCC1=O)c1ccc(Cl)c(S(=O)(=O)N2CCOCC2)c1 (centres undefined)	MITF primary 66 | MITF inh conf 51 | AlphaScreen DR inactive | AS interf ctr inactive
O=C(Cc1cccs1)N1CCC(Cn2cnc3ccccc32)CC1	MITF primary 65 | MITF inh conf inactive | AS interf ctr inactive
COc1ccc(OC)c(CN2CCN(Cc3ccc(OC)c(Br)c3)CC2)c1	MITF primary 66 | MITF inh conf inactive | AS interf ctr inactive
CCOC(=O)C1=C(C)NC2=C(C(=O)CC(c3ccccc3)C2)C1c1cc(OC)ccc1OC (centres undefined)	none
Cc1ccc2cc(CN(CCO)C(=O)c3ccc(Cl)cc3)c(=O)[nH]c2c1	MITF primary 54 | MITF inh conf inactive | AS interf ctr inactive
CC(=O)Nc1ccc(S(=O)(=O)N(c2nccs2)S(=O)(=O)c2ccc(NC(C)=O)cc2)cc1	none
COc1ccc(CN2CCN(C/C=C/c3ccccc3)CC2)c(O)c1	none
CC(=O)CCc1ccc(OCCCCNCCN(C)C)cc1	none
COc1cc(CN2CCN(C(=O)c3ccncc3)CC2)cc(OC)c1OC	MITF primary 72 | MITF inh conf inactive | AS interf ctr inactive
O=C(c1ccc(Cl)cc1)c1ccc(NC(=O)c2cc(Br)cc(Br)c2O)cc1Cl	none
COC(=O)CN(CCN(CC(=O)O)CC(=O)OC)CC(=O)O	MITF primary 55.0 | MITF inh conf 40.8 | AS interf ctr inactive
COCCCNCCOc1ccc(C(C)C)c(C)c1	MITF primary 59.8 | MITF inh conf inactive | AS interf ctr inactive
COCCNCCOc1ccc(Cl)cc1C(C)(C)C	MITF primary 73.6 | MITF inh conf inactive | AS interf ctr inactive
Cc1ccccc1Cn1cnc2c(cnn2-c2ccc(Cl)cc2)c1=O	none
O=C1CCCN1CCCNc1ccc(Cl)nn1	MITF primary 84 | MITF inh conf inactive | AS interf ctr inactive
CC12C=CC3(O1)C(C(=O)N(Cc1ccc(Cl)cc1)C3C(=O)NC1CCCCC1)C2C(=O)Nc1ccc(Cl)c(Cl)c1 (centres undefined)	none
C=CCc1cc(Cl)ccc1OCCNCCN1CCOCC1	MITF primary 76 | MITF inh conf inactive | AS interf ctr inactive
CC(=O)Nc1ccc(SCC(=O)NC(C)C23CC4CC(CC(C4)C2)C3)cc1 (centres undefined)	none
CCOc1ccc(-c2cn3c(CC(=O)N4CCN(c5ccccc5)CC4)csc3n2)cc1	MITF primary 55.0 | MITF inh conf inactive | AS interf ctr inactive
C=CCc1ccc(OCCCCN2CCNCC2)c(OC)c1	MITF primary 67 | MITF inh conf inactive | AS interf ctr inactive
O=[N+]([O-])c1ccc(Cc2nnc(-c3ccc(F)cc3)o2)cc1	none
Cc1ccc(NC(=O)c2nccnc2CO)cc1Cl	none
CCC(C(=O)O)N1C(=O)/C(=C/c2cccs2)SC1=S (centres undefined)	none
CCN1CCc2nc(NC(=O)c3cccc(Br)c3)sc2C1	none
CCOc1ccc(CN2CCN(Cc3cc(OC)c(OC)cc3OC)CC2)cc1	MITF primary 74 | MITF inh conf inactive | AS interf ctr inactive
CC1CCCN(CCOc2ccccc2[N+](=O)[O-])C1 (centres undefined)	MITF primary 54 | MITF inh conf inactive | AS interf ctr inactive
CCOc1cccc2cc(-c3csc(Nc4ccccc4Cl)n3)c(=O)oc12	none
CC(=O)Nc1ccc(C(=O)NC(CC(=O)O)c2cccc([N+](=O)[O-])c2)cc1 (centres undefined)	MITF primary 60.3 | MITF inh conf inactive | AS interf ctr inactive
Cc1nn(CC(=O)NC2CCCc3ccccc32)c(=O)c2c1sc1ccccc12 (centres undefined)	none
CC(NC(=O)c1ccco1)c1nnc2n1CCN(Cc1ccc(F)cc1F)CC2 (centres undefined)	none
CCOc1cccc(C(=O)NCc2ccncc2)c1	none
COCCCNC(=O)C(C)NS(=O)(=O)c1ccc(Br)cc1 (centres undefined)	none
CC(C)NC(=O)c1ccc2c(=O)n(CCC3=CCCCC3)c(=S)[nH]c2c1	MITF primary 83.9 | MITF inh conf inactive | AS interf ctr inactive
CN1CCN(c2ccc([N+](=O)[O-])cc2C(=O)N2CCCCC2)CC1	none
O=C(Nc1nnc(-c2ccc3c(c2)OCCO3)o1)c1ccccc1Oc1ccccc1	none
NC(=O)/C(=C\c1cccc([N+](=O)[O-])c1)NC(=O)c1ccc(Br)cc1	MITF primary 52.5 | MITF inh conf 32.3 | AlphaScreen DR inactive | AS interf ctr inactive
CCN1CCN(CCCNC(=O)COc2ccc3c(c2)C(=O)CC(C)(C)O3)CC1	MITF primary 57.3 | MITF inh conf inactive | AS interf ctr inactive
CC12CCC(C(=O)Nc3ccc(I)cc3)(OC1=O)C2(C)C (centres undefined)	none
CNC(=S)N1CCN(c2nccnc2NS(=O)(=O)c2ccc(OC)cc2)CC1	none
O=C1C2C(C(=O)N1c1ccc(Br)cc1)N1CCCN1C2c1ccc(F)cc1 (centres undefined)	MITF primary 65.1 | MITF inh conf inactive | AS interf ctr inactive
COc1ccc(S(=O)(=O)N2CCN(CC(=O)Nc3ccc(F)cc3)CC2)cc1	none
Cc1ccc(Cl)cc1N1CCN(C(=S)NCCN2CCOCC2)CC1	MITF primary 51 | MITF inh conf inactive | AS interf ctr inactive
Cc1ccc(C(C)C)c(OCCCCN2CCNCC2)c1	MITF primary 75.4 | MITF inh conf inactive | AS interf ctr inactive
CC(=O)Nc1ccc(NC(=O)CSc2ccc(-c3ccccn3)nn2)cc1	MITF primary 83 | MITF inh conf 83 | AS interf ctr 100
CCCCCc1nnc(NC(=O)C2CCCO2)s1 (centres undefined)	none
COc1ccc(/C=C(\C#N)C(=O)OCC(=O)Nc2nc(-c3ccc(F)cc3)cs2)cc1	none
COc1cccc(OC)c1OCCN1CC(C)OC(C)C1 (centres undefined)	none
CCNc1nc(Nc2ccc(NC(C)=O)cc2)c2ncn(-c3ccccc3)c2n1	none
